Results reported in publication PMC7862700, “An all-to-all approach to the identification of sequence-specific readers for epigenetic DNA modifications on cytosine”.

Columns and labels:
Assay in all cases: DAPPL (digital affinity profiling via proximity ligation, sequencing); 10 mM Tris-HCl pH 7.5, 50 mM NaCl, 1 mM DTT, 4% glycerol, room temperature, 30 min; GST-TFs on glutathione beads, 16-mer random dsDNA library, 0.1% formaldehyde crosslink after washing; high values mean tight binding
Conditions in all cases: protein: recombinant; tags: N-terminal GST; dsDNA, one strand shown
ETV1 = ETV1 (Homo sapiens, UniProt P50549 1-477)
Method in brief: (§1)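 Binding signal is each hexamer's read frequency for a factor divided by its frequency in the tag-only sample. The factors were GST-fused human transcription factors from yeast, captured on glutathione beads, DNA-barcoded and pooled with that sample. Pools were incubated with 200 nmole of a random double-stranded 16-mer DNA library in Tris/NaCl/DTT/glycerol buffer at room temperature for 30 min, then washed, crosslinked with 0.1% formaldehyde, proximity-ligated with BsaI/T4 ligase (1 h, 37 °C), PCR-amplified and sequenced on an Illumina NextSeq500.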

ERF = biological target: T1, ERF (Homo sapiens, UniProt P50548 1-548)
T1 sequence: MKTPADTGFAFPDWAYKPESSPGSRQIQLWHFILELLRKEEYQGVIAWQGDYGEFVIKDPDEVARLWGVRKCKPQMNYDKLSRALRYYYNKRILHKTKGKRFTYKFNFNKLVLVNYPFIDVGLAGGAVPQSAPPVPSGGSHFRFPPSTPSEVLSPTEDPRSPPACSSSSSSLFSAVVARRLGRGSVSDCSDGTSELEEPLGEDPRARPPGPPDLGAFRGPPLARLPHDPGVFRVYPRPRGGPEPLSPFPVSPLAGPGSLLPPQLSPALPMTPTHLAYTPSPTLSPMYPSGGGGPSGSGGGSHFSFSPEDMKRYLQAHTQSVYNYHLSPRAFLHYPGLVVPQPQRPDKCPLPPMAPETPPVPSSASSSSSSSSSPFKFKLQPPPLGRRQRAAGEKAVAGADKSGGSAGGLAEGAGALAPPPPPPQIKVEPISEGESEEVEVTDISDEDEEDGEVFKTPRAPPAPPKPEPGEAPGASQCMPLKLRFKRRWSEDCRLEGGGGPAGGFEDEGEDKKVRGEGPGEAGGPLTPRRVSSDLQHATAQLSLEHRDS
Method in brief: as §1

ETV3L = biological target: T2, ETV3L (Homo sapiens, UniProt Q6ZN32 1-361)
T2 sequence: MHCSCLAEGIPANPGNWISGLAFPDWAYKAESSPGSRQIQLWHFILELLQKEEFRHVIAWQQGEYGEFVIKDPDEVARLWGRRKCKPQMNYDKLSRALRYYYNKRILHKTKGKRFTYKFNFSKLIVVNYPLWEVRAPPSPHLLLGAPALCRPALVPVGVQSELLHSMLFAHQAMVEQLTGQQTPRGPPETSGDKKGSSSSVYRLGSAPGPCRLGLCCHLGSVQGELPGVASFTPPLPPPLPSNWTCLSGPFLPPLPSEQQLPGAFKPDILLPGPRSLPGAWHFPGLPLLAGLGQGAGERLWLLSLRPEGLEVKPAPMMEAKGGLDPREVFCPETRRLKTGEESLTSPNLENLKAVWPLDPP
Method in brief: as §1

ETS2 = biological target: T3, ETS2 (Homo sapiens, UniProt P15036 1-469)
T3 sequence: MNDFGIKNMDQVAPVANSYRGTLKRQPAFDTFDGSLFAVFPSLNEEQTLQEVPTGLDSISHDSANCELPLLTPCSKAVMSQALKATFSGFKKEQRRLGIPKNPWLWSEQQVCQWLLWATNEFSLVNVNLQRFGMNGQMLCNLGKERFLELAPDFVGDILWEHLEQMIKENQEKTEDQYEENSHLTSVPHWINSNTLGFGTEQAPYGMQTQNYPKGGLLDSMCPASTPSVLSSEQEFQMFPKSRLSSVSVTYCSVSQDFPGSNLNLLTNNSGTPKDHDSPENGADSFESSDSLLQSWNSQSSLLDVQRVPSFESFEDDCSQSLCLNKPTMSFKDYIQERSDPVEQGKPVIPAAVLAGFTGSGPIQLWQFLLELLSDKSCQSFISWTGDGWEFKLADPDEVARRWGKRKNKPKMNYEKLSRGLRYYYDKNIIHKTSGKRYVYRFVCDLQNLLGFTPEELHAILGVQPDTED
Method in brief: as §1

SPDEF = biological target: T4, SPDEF (Homo sapiens, UniProt O95238 1-335)
T4 sequence: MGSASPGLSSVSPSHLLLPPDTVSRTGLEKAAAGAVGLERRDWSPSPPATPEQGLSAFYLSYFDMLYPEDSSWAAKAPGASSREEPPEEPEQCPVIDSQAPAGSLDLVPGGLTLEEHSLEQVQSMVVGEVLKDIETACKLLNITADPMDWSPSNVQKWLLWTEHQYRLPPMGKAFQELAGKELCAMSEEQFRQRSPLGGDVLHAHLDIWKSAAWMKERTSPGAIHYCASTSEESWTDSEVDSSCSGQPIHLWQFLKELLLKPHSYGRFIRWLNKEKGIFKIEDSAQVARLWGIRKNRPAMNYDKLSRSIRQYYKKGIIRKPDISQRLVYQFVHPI
Method in brief: as §1

ETV7 = biological target: T5, ETV7 (Homo sapiens, UniProt Q9Y603 1-341)
T5 sequence: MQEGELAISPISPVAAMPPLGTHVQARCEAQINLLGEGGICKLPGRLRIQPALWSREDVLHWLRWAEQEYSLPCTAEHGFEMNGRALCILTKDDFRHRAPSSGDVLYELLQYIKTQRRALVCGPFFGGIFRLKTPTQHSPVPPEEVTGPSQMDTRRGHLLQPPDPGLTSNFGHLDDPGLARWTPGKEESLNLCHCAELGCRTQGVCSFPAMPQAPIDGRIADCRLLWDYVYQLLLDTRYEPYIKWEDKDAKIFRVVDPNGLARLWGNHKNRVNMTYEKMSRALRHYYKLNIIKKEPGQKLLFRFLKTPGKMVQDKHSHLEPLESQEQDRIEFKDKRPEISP
Method in brief: as §1

ELF5 = biological target: T6, ELF5 (Homo sapiens, UniProt Q9UKW6-2 1-255)
T6 sequence: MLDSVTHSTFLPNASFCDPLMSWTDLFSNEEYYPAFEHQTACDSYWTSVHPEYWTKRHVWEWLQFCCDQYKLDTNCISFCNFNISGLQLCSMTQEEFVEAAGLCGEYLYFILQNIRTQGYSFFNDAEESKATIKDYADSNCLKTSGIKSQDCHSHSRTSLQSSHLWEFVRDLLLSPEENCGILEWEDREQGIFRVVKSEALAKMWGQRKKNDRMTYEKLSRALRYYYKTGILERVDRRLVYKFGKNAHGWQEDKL
Method in brief: as §1

ETV3 = biological target: T7, ETV3 (Homo sapiens, UniProt P41162-2 1-143)
T7 sequence: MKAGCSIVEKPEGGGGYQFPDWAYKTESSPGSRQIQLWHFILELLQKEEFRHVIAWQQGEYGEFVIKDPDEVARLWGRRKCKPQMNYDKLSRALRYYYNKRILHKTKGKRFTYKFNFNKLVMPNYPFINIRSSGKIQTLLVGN
Method in brief: as §1

ETV6 = ETV6 (Homo sapiens, UniProt P41212 1-452)
Method in brief: as §1

Sequence of ETV1 (P50549 whole entry, the tested form may be a part): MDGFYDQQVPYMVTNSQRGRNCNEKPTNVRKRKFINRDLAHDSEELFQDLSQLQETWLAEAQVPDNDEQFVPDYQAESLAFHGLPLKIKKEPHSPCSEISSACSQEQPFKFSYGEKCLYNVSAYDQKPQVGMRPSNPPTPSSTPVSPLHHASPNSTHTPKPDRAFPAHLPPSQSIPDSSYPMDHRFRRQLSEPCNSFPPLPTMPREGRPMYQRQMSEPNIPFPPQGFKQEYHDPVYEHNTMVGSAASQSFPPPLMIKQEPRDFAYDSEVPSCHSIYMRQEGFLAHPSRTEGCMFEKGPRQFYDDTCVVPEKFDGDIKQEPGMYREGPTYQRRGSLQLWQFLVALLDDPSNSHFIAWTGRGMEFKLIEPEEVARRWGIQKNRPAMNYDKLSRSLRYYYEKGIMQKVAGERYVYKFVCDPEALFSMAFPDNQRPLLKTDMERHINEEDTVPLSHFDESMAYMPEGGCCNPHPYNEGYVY
Sequence of ETV6 (P41212 whole entry): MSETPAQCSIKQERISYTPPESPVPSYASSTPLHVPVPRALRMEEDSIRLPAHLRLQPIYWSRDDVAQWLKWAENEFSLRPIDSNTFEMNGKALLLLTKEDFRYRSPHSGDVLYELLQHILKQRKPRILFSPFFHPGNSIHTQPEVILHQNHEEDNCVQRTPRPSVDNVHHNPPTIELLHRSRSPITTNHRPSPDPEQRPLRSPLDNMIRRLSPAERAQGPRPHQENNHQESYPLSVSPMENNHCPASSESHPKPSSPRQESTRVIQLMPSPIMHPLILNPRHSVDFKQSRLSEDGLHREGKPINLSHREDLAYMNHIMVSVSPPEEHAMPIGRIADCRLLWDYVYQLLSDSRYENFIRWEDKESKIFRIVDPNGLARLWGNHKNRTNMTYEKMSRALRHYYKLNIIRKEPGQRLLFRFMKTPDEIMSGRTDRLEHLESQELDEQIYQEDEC

Sequence: AAGCCT
- binding signal (ETV1): 1.18 fold enrichment (6-mer frequency, TF over GST control)
- binding signal (ERF): 1.17 fold enrichment (6-mer frequency, TF over GST control)
- binding signal (ETV3L): 1.23 fold enrichment (6-mer frequency, TF over GST control)
- binding signal (ETS2): 1.22 fold enrichment (6-mer frequency, TF over GST control)
- binding signal (SPDEF): 1.02 fold enrichment (6-mer frequency, TF over GST control)
- binding signal (ETV7): 1.3 fold enrichment (6-mer frequency, TF over GST control)
- binding signal (ELF5): 1.2 fold enrichment (6-mer frequency, TF over GST control)
- binding signal (ETV3): 1.3 fold enrichment (6-mer frequency, TF over GST control)
- binding signal (ETV6): 1.23 fold enrichment (6-mer frequency, TF over GST control)
